Results as given in the supplement of paper PMC3334620.
The full ranking holds about 33,000 sequences; the median of “E-score (-0.5 to 0.5)” is about -0.0034, and the highest 2% start at about 0.25. This excerpt belongs to a sample that is enriched for the highest values.

The sequences below were run against T1, Yap3 (UniProt P38749) (assay: PBM E-score (8-mer binding enrichment) (E-score (-0.5 to 0.5)); higher = stronger / more preferred TF binding). Settings: protein concentration: 100 nM; construct: GST-full length.
T1 sequence: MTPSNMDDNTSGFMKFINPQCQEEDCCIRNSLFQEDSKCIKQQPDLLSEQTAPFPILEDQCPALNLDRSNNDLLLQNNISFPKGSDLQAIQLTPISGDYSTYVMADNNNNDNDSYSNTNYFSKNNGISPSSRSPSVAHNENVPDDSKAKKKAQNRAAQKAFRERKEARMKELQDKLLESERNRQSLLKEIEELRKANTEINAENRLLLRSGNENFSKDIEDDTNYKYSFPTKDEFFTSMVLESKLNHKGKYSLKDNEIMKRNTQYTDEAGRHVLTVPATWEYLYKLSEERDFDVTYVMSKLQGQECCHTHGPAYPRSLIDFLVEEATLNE
Experimental: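 Universal 'all 10-mer' protein binding microarrays (Agilent AMADID 015681) probed with GST-tagged S. cerevisiae TFs (full-length or DBD) made by in vitro transcription/translation (PURExpress), about 100-200 nM. Bound TF was detected with fluorescent anti-GST. Each ungapped 8-mer (which stands for itself and its reverse complement) is scored by the PBM enrichment score (E-score), a modified Wilcoxon-Mann-Whitney statistic from -0.5 to +0.5, computed with the Universal PBM Analysis Suite. Scale: above 0.35 generally sequence-specific binding.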

**Q.** For CAAAATTA, which “PBM E-score” value is on record?
**A.** 0.163

**Q.** For CAGAATCA, which “PBM E-score” value is on record?
**A.** 0.0924

**Q.** How did the “PBM E-score” value turn out when CGAGTTGA was run?
**A.** 0.0975

**Q.** Which “PBM E-score” value does the source give for ACGGAAAT here?
**A.** 0.323

**Q.** Which “PBM E-score” value does the source give for CCACTTAA here?
**A.** -0.071

**Q.** With ACCAATAT as the sequence, how does the “PBM E-score” value read?
**A.** 0.254

**Q.** Which “PBM E-score” value does the source give for AATATGTA here?
**A.** 0.222

**Q.** How did the “PBM E-score” value turn out when AAATAAGC was run?
**A.** 0.12

**Q.** For CGCTAATA, which “PBM E-score” value is on record?
**A.** 0.0177

**Q.** How did the “PBM E-score” value turn out when GCATAATA was run?
**A.** 0.283

**Q.** Which “PBM E-score” value does the source give for CTTATATA here?
**A.** 0.315

**Q.** For ATATTAAA, which “PBM E-score” value is on record?
**A.** 0.378

**Q.** With ATGTGAAA as the sequence, how does the “PBM E-score” value read?
**A.** 0.134

**Q.** How did the “PBM E-score” value turn out when ATCAGCTC was run?
**A.** 0.00619

**Q.** How did the “PBM E-score” value turn out when ACGAAGAT was run?
**A.** 0.0321

**Q.** AGTAGAAG was tested. Which “PBM E-score” value did it give?
**A.** 0.0935

**Q.** With CAGGTGCG as the sequence, how does the “PBM E-score” value read?
**A.** 0.015

**Q.** For AAAGAGCA, which “PBM E-score” value is on record?
**A.** 0.132

**Q.** Which “PBM E-score” value does the source give for CCTGCATC here?
**A.** -0.0897

**Q.** For ATTAGTCG, which “PBM E-score” value is on record?
**A.** 0.12

**Q.** GAGATACA was tested. Which “PBM E-score” value did it give?
**A.** 0.167

**Q.** For AACCTAAA, which “PBM E-score” value is on record?
**A.** 0.142

**Q.** With TTGTACAA as the sequence, how does the “PBM E-score” value read?
**A.** 0.185

**Q.** With GGCAATAA as the sequence, how does the “PBM E-score” value read?
**A.** 0.114

**Q.** For GTATGATA, which “PBM E-score” value is on record?
**A.** 0.282

**Q.** Which “PBM E-score” value does the source give for ACAGACGC here?
**A.** -0.168

**Q.** CCTATTAA was tested. Which “PBM E-score” value did it give?
**A.** 0.0368

**Q.** With GACGAAAA as the sequence, how does the “PBM E-score” value read?
**A.** 0.264

**Q.** AGCTTGGC was tested. Which “PBM E-score” value did it give?
**A.** -0.207

**Q.** With AATTGGGT as the sequence, how does the “PBM E-score” value read?
**A.** 0.331

**Q.** ATCTTCTA was tested. Which “PBM E-score” value did it give?
**A.** 0.0985

**Q.** With AATCGACC as the sequence, how does the “PBM E-score” value read?
**A.** -0.00549

**Q.** AGTAATTC was tested. Which “PBM E-score” value did it give?
**A.** 0.235

**Q.** How did the “PBM E-score” value turn out when ATTAACAC was run?
**A.** 0.273

**Q.** AAGAAAAA was tested. Which “PBM E-score” value did it give?
**A.** 0.059

**Q.** ATAATTTA was tested. Which “PBM E-score” value did it give?
**A.** 0.303

**Q.** For AGAGAATA, which “PBM E-score” value is on record?
**A.** 0.208

**Q.** Which “PBM E-score” value does the source give for AATCGAAC here?
**A.** 0.107

**Q.** How did the “PBM E-score” value turn out when CAGAGAAA was run?
**A.** 0.278

**Q.** Which “PBM E-score” value does the source give for AGCAACGA here?
**A.** 0.117

**Q.** GTAAAGTA was tested. Which “PBM E-score” value did it give?
**A.** 0.251

**Q.** GTGCTTTA was tested. Which “PBM E-score” value did it give?
**A.** 0.121

**Q.** For GCACGTAA, which “PBM E-score” value is on record?
**A.** 0.0393

**Q.** With CAGTAAGC as the sequence, how does the “PBM E-score” value read?
**A.** 0.0593

**Q.** ACGGAAAG was tested. Which “PBM E-score” value did it give?
**A.** 0.144

**Q.** GAAATTCC was tested. Which “PBM E-score” value did it give?
**A.** 0.0452

**Q.** With GATACTAC as the sequence, how does the “PBM E-score” value read?
**A.** 0.0824

**Q.** For CTATAAAA, which “PBM E-score” value is on record?
**A.** 0.0227

**Q.** For AACGCGAA, which “PBM E-score” value is on record?
**A.** 0.298

**Q.** Which “PBM E-score” value does the source give for CATATTTC here?
**A.** 0.0493

**Q.** ATCGTAAG was tested. Which “PBM E-score” value did it give?
**A.** 0.137

**Q.** With ATCAGTTA as the sequence, how does the “PBM E-score” value read?
**A.** 0.272

**Q.** AAGAACAA was tested. Which “PBM E-score” value did it give?
**A.** 0.267

**Q.** How did the “PBM E-score” value turn out when AGCATATA was run?
**A.** 0.0558

**Q.** With ACAAATAA as the sequence, how does the “PBM E-score” value read?
**A.** 0.225

**Q.** How did the “PBM E-score” value turn out when ATTTAATA was run?
**A.** 0.302

**Q.** ACCCTGTA was tested. Which “PBM E-score” value did it give?
**A.** 0.00489

**Q.** For CATAATGG, which “PBM E-score” value is on record?
**A.** -0.033

**Q.** Which “PBM E-score” value does the source give for CTCGTAAC here?
**A.** 0.177

**Q.** With AGATAGGC as the sequence, how does the “PBM E-score” value read?
**A.** -0.0411

**Q.** CAAATATA was tested. Which “PBM E-score” value did it give?
**A.** 0.0799

**Q.** For CCAGTCTC, which “PBM E-score” value is on record?
**A.** -0.22

**Q.** Which “PBM E-score” value does the source give for TAATTGCA here?
**A.** 0.195

**Q.** CTTTAAGA was tested. Which “PBM E-score” value did it give?
**A.** 0.0783

**Q.** CAATAATA was tested. Which “PBM E-score” value did it give?
**A.** 0.237

**Q.** For AATAGTTA, which “PBM E-score” value is on record?
**A.** 0.0935

**Q.** Which “PBM E-score” value does the source give for ATCCATAA here?
**A.** 0.258

**Q.** For GTTTAATA, which “PBM E-score” value is on record?
**A.** 0.272

**Q.** With GTAATTCA as the sequence, how does the “PBM E-score” value read?
**A.** 0.177

**Q.** How did the “PBM E-score” value turn out when ATATCAAG was run?
**A.** 0.26

**Q.** Which “PBM E-score” value does the source give for GAGCGACA here?
**A.** 0.0223

**Q.** With ATATTATG as the sequence, how does the “PBM E-score” value read?
**A.** 0.399

**Q.** For AAAAAATA, which “PBM E-score” value is on record?
**A.** 0.287

**Q.** GTATAAGA was tested. Which “PBM E-score” value did it give?
**A.** 0.0832

**Q.** TTTACAAA was tested. Which “PBM E-score” value did it give?
**A.** 0.262

**Q.** How did the “PBM E-score” value turn out when CCAGATAG was run?
**A.** -0.0894

**Q.** How did the “PBM E-score” value turn out when GATAGAAA was run?
**A.** 0.187

**Q.** With AGGTTTCA as the sequence, how does the “PBM E-score” value read?
**A.** 0.0131

**Q.** For AATAGATC, which “PBM E-score” value is on record?
**A.** 0.08

**Q.** With AGTTACAC as the sequence, how does the “PBM E-score” value read?
**A.** 0.0567

**Q.** For ACTCGCAC, which “PBM E-score” value is on record?
**A.** -0.0984

**Q.** With AGCGATTA as the sequence, how does the “PBM E-score” value read?
**A.** 0.00413

**Q.** GGGTAGCA was tested. Which “PBM E-score” value did it give?
**A.** -0.108

**Q.** For ATTATGCA, which “PBM E-score” value is on record?
**A.** 0.0948

**Q.** Which “PBM E-score” value does the source give for AAATTGGT here?
**A.** 0.244

**Q.** Which “PBM E-score” value does the source give for CGTGTGTA here?
**A.** 0.172

**Q.** For ACAATACA, which “PBM E-score” value is on record?
**A.** 0.0763

**Q.** With AGATGATA as the sequence, how does the “PBM E-score” value read?
**A.** 0.08

**Q.** ATAAGTCC was tested. Which “PBM E-score” value did it give?
**A.** 0.0332

**Q.** How did the “PBM E-score” value turn out when GGAGATAA was run?
**A.** 0.107

**Q.** Which “PBM E-score” value does the source give for AAGTCTCA here?
**A.** -0.101

**Q.** With GGCCTTAC as the sequence, how does the “PBM E-score” value read?
**A.** -0.144

**Q.** How did the “PBM E-score” value turn out when AATCAGGA was run?
**A.** 0.0679

**Q.** How did the “PBM E-score” value turn out when AATTAGAT was run?
**A.** 0.245

**Q.** Which “PBM E-score” value does the source give for ACACTTGC here?
**A.** 0.0282

**Q.** With AGATTTGG as the sequence, how does the “PBM E-score” value read?
**A.** -0.12

**Q.** With GAGCCTTA as the sequence, how does the “PBM E-score” value read?
**A.** -0.0398
